The nature of assay [1]: qHTS assay to identify small molecule agonists of the constitutive androstane receptor (CAR) signaling pathway - cell viability counter screen (AID 1224836). Further: on the % scale 0 is the no-effect control and ±100 the full control effect; nearly all actives have a fitted effect of over 45% in size. The procedure, abridged:
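HepG2 cells stably carrying hCAR and a CYP2B6-2.2kb reporter; 15-concentration compounds plus PK11195 (final 0.75 uM), 23 hr at 37 C/5% CO2. Viability read by CellTiter-Fluor fluorescence.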

The nature of assay [2]: qHTS assay to identify small molecule antagonists of the constitutive androstane receptor (CAR) signaling pathway - cell viability counter screen (AID 1224837). Further: on the % scale 0 is the no-effect control and ±100 the full control effect; nearly all actives have a fitted effect of over 45% in size. The procedure, abridged: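 In quantitative HTS format, compounds at 15 concentrations were applied to HepG2 cells double-transfected with hCAR and CYP2B6-2.2kb under 50 nM CITCO stimulation; live-cell protease activity was read after 23 hr via CellTiter-Fluor.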
(In general: In qHTS, concentration-response curves come from the screen itself.)

Assay [3] addresses Nuclear receptor subfamily 1 group I member 3 (Homo sapiens) (UniProt Q14994). The assay is described as follows: qHTS assay to identify small molecule antagonists of the constitutive androstane receptor (CAR) signaling pathway (AID 1224838). Further: nearly all actives have a fitted effect of over 40% in size. Further: potency means the concentration at half of the fitted maximal effect. The essentials:
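CITCO-stimulated (50 nM final) HepG2 cells stably transfected with hCAR and CYP2B6-2.2kb luciferase were exposed to compounds at 15 concentrations for 24 h at 37 C/5% CO2. A luciferase reagent was added and luminescence recorded after 30 min.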

A short description of assay [4]: qHTS assay to identify small molecule antagonists of the estrogen related receptor signaling pathway with the pleiotropic PPARgamma coactivator (PGC) from Tox21 10K library - cell viability counter screen (AID 1224840; active means well fitted cell-killing curve with a large enough effect in the repeat runs, not every such curve was filed as active; further: nearly all actives have a fitted effect of over 40% in size; further: potency means the concentration at half of the fitted maximal effect). The procedure, abridged: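 Viability counter screen, PGC/ERR cells: 17.5 h compound exposure at 37 C, CellTiter-Fluor fluorescence endpoint.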
The nature of assay [5]: qHTS assay to identify small molecule agonists of the hypoxia (HIF-1) signaling pathway - cell viability counter screen (AID 1224844; calls by dose curve; further: nearly all actives have a fitted effect of over 50% in size; further: potency means the concentration at half of the fitted maximal effect). The essentials:
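Same wells as the HIF-1 reporter screen; ME-180 cells carrying HRE-bla, 17 hr treatment at 37C; CellTiter-Glo luminescence read after 30 min at room temperature.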

The nature of assay [6]: qHTS assay to identify small molecule agonists of H2AX - cell viability counter screen (AID 1224847; calls by dose curve; further: nearly all actives have a fitted effect of over 30% in size; further: potency means the concentration at half of the fitted maximal effect). The essentials:
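CHO-K1 cells plated overnight at 37C, then exposed 3 h at 37C to compounds at 15 concentrations (0.76% DMSO final). Viability by CellTiter-Glo luminescence after 30 min at room temperature.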

The nature of assay [7]: qHTS RealTime-Glo MT Cell Viability Assay in HepG2 cells - 24 hour (AID 1224867). Further: on the % scale 0 is the no-effect control and ±100 the full control effect; nearly all actives have a fitted effect of over 50% in size. The procedure, abridged:
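Luminescence read-out: viable HepG2 cells reduce a prosubstrate to a NanoLuc substrate, giving a signal proportional to live cell number. Reads taken at 0, 8, 16, 24, 32 and 40 h of compound exposure at 37 C.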

Assay [8] is described as follows: A CellTox Green Cytotoxicity Assay to monitor cytotoxicity in HEK293 cells - 0 hour (AID 1224869). Further: on the % scale 0 is the no-effect control and ±100 the full control effect; nearly all actives have a fitted effect of over 50% in size. The procedure, abridged:
(§1)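 Homogeneous no-lysis format: HEK293 cell suspension mixed with CellTox Green reagent, seeded, incubated 5 h at 37 C/5% CO2, then dosed by pintool with compound in DMSO.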

Assay [9] in a line: qHTS RealTime-Glo MT Cell Viability Assay in HepG2 cells - 40 hour (AID 1224870). Further: on the % scale 0 is the no-effect control and ±100 the full control effect; nearly all actives have a fitted effect of over 50% in size. The procedure, abridged: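 HepG2 cells (600/well) mixed with RealTime-Glo MT reagent, settled 5 h at 37 C/5% CO2 before compound addition. Nonlytic NanoLuc luminescence from viable-cell prosubstrate reduction read repeatedly during 40 h treatment at 37 C.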
Assay [10] in a line: qHTS RealTime-Glo MT Cell Viability Assay in HEK293 cells - 16 hour (AID 1224872). Further: nearly all actives have a fitted effect of over 50% in size. Further: potency means the concentration at half of the fitted maximal effect. The essentials:
(§2)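 Nonlytic real-time viability readout: viable cells convert prosubstrate to NanoLuc substrate, giving luminescence proportional to live cell number. HEK293, 600 cells/well, compound added after 5 h, continuous culture at 37 C.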

Assay [11] can be described thus: qHTS assay to identify small molecule agonists of H2AX (AID 1224845; active means well fitted activation curve with a large enough effect in the signal ratio in the repeat runs, not every such curve was filed as active; the % refers to the signal ratio; further: potency means the concentration at half of the fitted maximal effect). The essentials: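 Wild-type CHO-K1 cells, plated overnight, exposed 3hr at 37C to 15 concentrations (0.76% DMSO final). Lysed, then HTRF anti-pH2AX (S139) cryptate and anti-H2AX-d2 antibodies, 24 hr room temperature; 665/620 nm emission read.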
A short description of assay [12]: qHTS assay to identify small molecule agonists of the hypoxia (HIF-1) signaling pathway (AID 1224846; active means well fitted activation curve with a large enough effect in the signal ratio in the repeat runs, not every such curve was filed as active; the % refers to the signal ratio; further: on the % scale 0 is the no-effect control and ±100 the full control effect). The procedure, abridged:
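In ME-180 cells bearing an HRE-bla construct, 17 h treatment with DMSO-dissolved compounds at 37C was followed by CCF4-AM loading to quantify reporter induction.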

A short description of assay [13]: A CellTox Green Cytotoxicity Assay to monitor cytotoxicity in HEK293 cells - 40 hour (AID 1224871). Further: nearly all actives have a fitted effect of over 45% in size. Further: potency means the concentration at half of the fitted maximal effect. The essentials: as §1
The target in assay [14] is Thyrotropin receptor (Homo sapiens) (UniProt P16473). Put plainly: qHTS assay to identify small molecule agonists of the thyroid stimulating hormone receptor (TSHR) signaling pathway (AID 1224843; calls by dose curve; further: on the % scale 0 is the no-effect control and ±100 the full control effect; nearly all actives have a fitted effect of over 45% in size). The essentials:
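Agonist-mode screen: TSHR HEK293 cells received test chemicals for half an hour at room temperature, then HTRF cAMP detection reagents for one hour prior to fluorescence measurement. Each chemical ran as a 15-concentration series, triplicated.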

The target of assay [15] is Nuclear receptor subfamily 1 group I member 3 (Homo sapiens) (UniProt Q14994). Put plainly: qHTS assay to identify small molecule agonists of the constitutive androstane receptor (CAR) signaling pathway (AID 1224839). Further: nearly all actives have a fitted effect of over 15% in size. Further: potency means the concentration at half of the fitted maximal effect.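 On activation: HepG2 cells stably carrying human CAR and a CYP2B6 luciferase reporter; on the % scale 0 is the no-effect control and ±100 the full control effect.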 The procedure, abridged:
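HepG2 cells stably co-transfected with hCAR and a CYP2B6-2.2kb luciferase reporter; compounds at 15 concentrations with 0.75 uM PK11195 present. After 24 hr at 37 C, luciferase read by ONE-Glo luminescence.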

Assay [16] is described as follows: qHTS assay to identify small molecule antagonists of the estrogen related receptor signaling pathway with the pleiotropic PPARgamma coactivator (PGC) from Tox21 10K library (AID 1224841; call rule not given here). The essentials:
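In the PGC/ERR line, DMSO solutions of test chemicals are pin-delivered to 2,000 cells/well six hours after dispensing. Following eighteen hours' incubation, One-Glo reagent is added and luminescence recorded.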

A short description of assay [17]: qHTS assay to identify small molecule agonists of the estrogen related receptor signaling pathway with the pleiotropic PPARgamma coactivator (PGC) from Tox21 10K library (AID 1224842). Further: on the % scale 0 is the no-effect control and ±100 the full control effect; nearly all actives have a fitted effect of over 15% in size. The essentials: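 PGC/ERR reporter cell line, 2,000 cells per well, incubated 6 h at 37 C before 23 nL compound in DMSO was added. After 18 h at 37 C, One-Glo luminescence read following 30 min at room temperature.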

Assay [18] is described as follows: qHTS assay to identify small molecule antagonists of the estrogen related receptor (ERR) signaling pathway from Tox21 library (AID 1224848). Further: nearly all actives have a fitted effect of over 50% in size. Further: potency means the concentration at half of the fitted maximal effect. The essentials:
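Quantitative high-throughput format: ERR reporter cells (2,000/well) pre-incubated 6 h, treated 18 h at 37 C with compounds in DMSO alongside positive and negative controls, then read by ONE-Glo luminescence.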

Assay [19] is described as follows: qHTS assay to identify small molecule agonists of the estrogen related receptor (ERR) signaling pathway from Tox21 library (AID 1224849; calls by dose curve; further: on the % scale 0 is the no-effect control and ±100 the full control effect; nearly all actives have a fitted effect of over 15% in size). Conditions: ERR reporter cell line, ONE-Glo luciferase, 18 h. The procedure, abridged:
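Reporter cells (ERR, NTP source) treated with Tox21 10K compounds 18 h, 37 C. Readout: ONE-Glo luminescence, 30 min RT.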

Assay [20] is described as follows: qHTS RealTime-Glo MT Cell Viability Assay in HEK293 cells - 32 hour (AID 1224868). Further: nearly all actives have a fitted effect of over 50% in size. Further: potency means the concentration at half of the fitted maximal effect. The procedure, abridged:
as §2

Molecules are shown by their SMILES. Values joined by “and” are separate entries in the source; they are usually repeats but may differ in a detail not shown here. Equal entries are not always repeated. Inconclusive results are not listed. The source holds several records for some structures; these can differ, active in one and inactive in another. Active and inactive are the calls of the source. Unless noted, the call rests on the fitted dose curve; in most records, active means well fitted curve in the direction sought with a large enough effect in the repeat runs; inconclusive means weak or mixed curves; inactive means no such curve, though single readings can be large; an effect the other way counts as inactive or inconclusive.

Consider nine molecules from PubChem BioAssay (Tox21).

Sequence of Thyrotropin receptor (Homo sapiens) (P16473 whole entry, looked up): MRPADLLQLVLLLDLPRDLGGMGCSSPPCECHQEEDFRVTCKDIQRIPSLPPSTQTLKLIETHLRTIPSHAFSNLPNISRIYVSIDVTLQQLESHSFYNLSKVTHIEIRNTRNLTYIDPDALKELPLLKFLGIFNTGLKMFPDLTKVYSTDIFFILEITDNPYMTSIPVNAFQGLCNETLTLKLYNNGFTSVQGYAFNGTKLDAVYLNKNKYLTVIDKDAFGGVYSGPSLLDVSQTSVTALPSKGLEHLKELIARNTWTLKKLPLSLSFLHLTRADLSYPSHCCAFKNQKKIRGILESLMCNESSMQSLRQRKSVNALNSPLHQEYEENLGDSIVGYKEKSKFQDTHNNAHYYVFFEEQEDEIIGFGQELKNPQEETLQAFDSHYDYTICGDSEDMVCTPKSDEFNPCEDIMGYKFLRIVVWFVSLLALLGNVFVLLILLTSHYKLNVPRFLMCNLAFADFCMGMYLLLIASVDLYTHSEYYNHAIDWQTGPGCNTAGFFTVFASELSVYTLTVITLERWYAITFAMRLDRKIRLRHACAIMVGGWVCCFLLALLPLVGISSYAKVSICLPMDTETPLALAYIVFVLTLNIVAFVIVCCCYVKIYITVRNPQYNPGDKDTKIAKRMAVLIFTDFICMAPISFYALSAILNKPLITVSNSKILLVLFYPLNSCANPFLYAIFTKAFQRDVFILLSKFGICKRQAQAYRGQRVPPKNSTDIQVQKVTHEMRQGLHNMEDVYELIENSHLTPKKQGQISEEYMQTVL
Sequence of Nuclear receptor subfamily 1 group I member 3 (Homo sapiens) (Q14994 whole entry, looked up): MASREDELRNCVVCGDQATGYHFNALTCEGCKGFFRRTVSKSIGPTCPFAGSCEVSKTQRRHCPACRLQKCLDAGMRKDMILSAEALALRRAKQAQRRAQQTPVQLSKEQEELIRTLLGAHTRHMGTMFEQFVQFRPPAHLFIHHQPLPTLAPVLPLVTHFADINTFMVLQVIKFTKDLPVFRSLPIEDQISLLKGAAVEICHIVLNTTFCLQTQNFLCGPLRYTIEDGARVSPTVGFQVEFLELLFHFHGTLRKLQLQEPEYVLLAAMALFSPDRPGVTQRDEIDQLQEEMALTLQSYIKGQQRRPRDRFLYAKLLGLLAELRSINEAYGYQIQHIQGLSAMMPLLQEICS

As to `CCN(CC)CCOC(=O)C1(C2CCCCC2)CCCCC1`, the Potency result in assay [1], in assay [2], in [3], in assay [4], in assay [5] and in assay [7] was “inactive” each time. The Potency entry in [8] and in assay [9] was “inactive” throughout. The Potency is 49.2 µM (active) in assay [6] and 21.3 µM (active) in assay [10].

`COc1ccc(C#N)cc1`: the Potency entry in [1], in [2], in [3], in assay [4], in assay [5] and in assay [11] was “inactive” each time. Besides, the Potency result in [6], in [7], in [8], in assay [9], in assay [13] and in assay [10] was “inactive” in each case. In [12], the molecule was classed as inactive.

Regarding `CC(=O)Oc1ccc(C2(c3ccc(OC(C)=O)cc3)Oc3ccccc3NC2=O)cc1`, the Potency entry in assay [1], in assay [2], in assay [4], in [14], in assay [5] and in assay [11] was “inactive” in each case. The Potency result in [6], in assay [7], in assay [8] and in assay [10] was “inactive” each time. The Potency in [3] is 16.8 µM (active).

Consider `C=C(c1ccc(C(=O)O)cc1)c1cc2c(cc1C)C(C)(C)CCC2(C)C`, for which the Potency result in assay [1], in [2], in assay [17], in [7], in assay [20] and in [8] was “inactive” each time. Also, the Potency result in assay [9] and in assay [10] was “inactive” in each case. Further, the Potency in assay [15] was 38.6 µM (active) and inactive; in assay [4] it was 61.1 µM (active) and inactive; in [16], 21.7 µM (active); in assay [5], 15.5 µM (active) and 16.9 µM (active); in assay [11] it was 89.8 µM (active); in assay [6], 101 µM (active) and inactive. Besides, the Potency is 21.7 µM (active) and 23.7 µM (active) in assay [18]; 30.9 µM (active) and inactive in assay [13]. For the same molecule, the results for the activity change, positive = activation in [19] (at 42.5 µM (top of the series)) and in [19] (at 92.4 µM (top of the series)) were -34.6% (inactive) and -63.5% (inactive), respectively.

`Cc1cccc(C)n1`: the Potency result in assay [1], in [2], in assay [3], in assay [4], in assay [14] and in assay [5] was “inactive” each time. Further, the Potency entry in assay [11], in assay [6], in assay [7], in assay [20], in assay [8] and in assay [13] was “inactive” throughout. The Potency result in assay [10] was “inactive”.

Turning to `CC[N+](CC)(CC)Cc1ccccc1`, the Potency entry in [1], in [2], in assay [3], in assay [4], in assay [17] and in assay [5] was “inactive” each time. Also, the Potency result in assay [6], in [18], in [7], in assay [20], in [8] and in [9] was “inactive” throughout. Besides, the Potency result in assay [13] and in assay [10] was “inactive” in each case. Further, the call in [12] was inactive. For the same molecule, the activity change, positive = activation in [19] (at 92.4 µM (top of the series) unless noted) is -4.7% (inactive).

Take `CN1[C@@H]2CC[C@H]1CC(OC(=O)C(CO)c1ccccc1)C2` (stereo not given in full): the Potency entry in assay [1], in assay [2], in assay [3], in assay [4], in assay [5] and in [11] was “inactive” throughout. The Potency result in [6], in [7], in assay [20], in assay [8], in [9] and in [13] was “inactive” each time. Besides, the Potency result in assay [10] was “inactive”.

Regarding `CSc1c(Cl)c(Cl)c(Cl)c(Cl)c1Cl`, the Potency entry in assay [1], in assay [2], in assay [3], in assay [4], in assay [6] and in assay [8] was “inactive” throughout. The Potency entry in [9] was “inactive”.

As to `Cc1ccc(-n2[nH]c(C)c(N=Nc3cccc(-c4cccc(C(=O)O)c4)c3O)c2=O)cc1C`, the Potency entry in [1], in assay [2], in assay [3], in assay [14], in [6] and in assay [9] was “inactive” each time. In addition, the Potency entry in assay [13] is “inactive”. Also, the results for the Potency in assay [5] and in [20] were 6.74 µM (active) and 23.9 µM (active), respectively.
